About 83,000 compounds went through this panel and 20% of them were active in at least one assay; those are over-represented in the sample as a whole.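 Values shown are percent growth following 48 h exposure of cells in 96-well plates to a single concentration of compound; below 10 was considered active.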 Active and inactive are the calls of the source.
System: OVCAR-5 ovarian
Test: NCI-60 one-dose screen, 48 h (100 = growth as untreated, 0 = no growth, -100 = all killed)
Conditions: 10 µM

Q: `O=C1/C(=C/c2ccc(O)cc2)Oc2ccc(Cl)cc21` was tested. Which growth did it give?
A: The growth was 106% (inactive).

Q: With `COc1cc(C(=O)n2nc(N)c3c(C)cc(C)nc32)cc(OC)c1OC` as the compound, how does the growth read?
A: Its growth is 118% (inactive).

Q: `C#Cc1ccc(-n2c(/C=C/c3cc(OC)c(OC)c(OC)c3)nc3ncccc3c2=O)cc1` was tested. Which growth did it give?
A: The growth was 120% (inactive).

Q: How did the growth turn out when `COC(=O)[C@]12CC[C@@H](C)[C@H](C)[C@@H]1C1=CC[C@@H]3[C@@]4(C)C[C@@H](O)[C@H](O)[C@@](C)(CO)[C@@H]4[C@H](O)C[C@@]3(C)[C@]1(C)CC2` was run?
A: The growth was -21.6% (active).

Q: `Oc1ccccc1-c1nnc(Cn2c(Cc3cccc4ccccc34)nc3ccccc32)o1` was tested. Which growth did it give?
A: The growth was 96.8% (inactive).

Q: `COc1ccc(-c2nc(SCC(=O)c3ccc(Br)cc3)[nH]c(=O)c2C#N)cc1` was tested. Which growth did it give?
A: Its growth is 102% (inactive).

Q: `COc1ccc(C2C=C(c3ccc(Cl)c(Cl)c3)N=C3SC(C)=CN32)cc1` (stereo not given) was tested. Which growth did it give?
A: Its growth is 102% (inactive).

Q: `CCOc1nc(-c2ccccc2)cc2c(O)c(C(=O)NC(C)C)[nH]c(=O)c12` was tested. Which growth did it give?
A: The growth was 114% (inactive).

Q: How did the growth turn out when `S=c1c2ncccc2c(-c2ccccn2)nn1Cc1ccccn1` was run?
A: The growth was 111% (inactive).

Q: For `Nc1cc(O)cc(O)c1`, which growth is on record?
A: Its growth is 89.6% (inactive).

Q: Which growth does the source give for `COc1c(-c2c3sc(=O)[nH]c3nc3c2c(=O)[nH]n3C(C)C)cc2c(c1OC)OCO2` here?
A: Its growth is 96.7% (inactive).

Q: `Cc1c(C(=O)N[C@H](CO)Cc2ccccc2)[nH]c2ccc(Cl)cc2c1=O` was tested. Which growth did it give?
A: Its growth is 112% (inactive).

Q: How did the growth turn out when `COc1cc(Cn2c(-c3ccccc3)c(Cl)c3c2-c2oncc2CC3)cc(OC)c1` was run?
A: The growth was 96.7% (inactive).

Q: How did the growth turn out when `C/C=C\COc1cc(C)c(Cl)cc1Cl` was run?
A: The growth was 108% (inactive).

Q: How did the growth turn out when `CCOC(=O)CNC(=O)Nc1ccc(Oc2ccc(NC(=O)NCC(=O)OCC)cc2)cc1` was run?
A: The growth was 112% (inactive).

Q: With `c1ccc(CNc2nc(Nc3ccc(-c4nc5ccccc5[nH]4)cc3)c3cn[nH]c3n2)cc1` as the compound, how does the growth read?
A: The growth was 41.1% (inactive).

Q: Which growth does the source give for `c1ccc(COCC[P+](c2ccccc2)(c2ccccc2)c2ccccc2)cc1` here?
A: Its growth is 24.2% (inactive).

Q: For `CCOC(=O)C1=C(Nc2ccc(OC)cc2)C(N)=NC1=N`, which growth is on record?
A: The growth was 65.6% (inactive).

Q: For `NC(=O)C1CCCN(Cc2c[nH]c3ccccc23)C1` (stereo not given), which growth is on record?
A: Its growth is 99.8% (inactive).

Q: How did the growth turn out when `CC(=O)n1nc(C(=O)OC(C)(C)C)c2cc(F)c(F)cc21` was run?
A: The growth was 104% (inactive).

Q: For `Cc1cc(Cl)ccc1Nc1nc(C(F)(F)F)ccc1C(=O)N/N=C/c1ccccc1Cl`, which growth is on record?
A: Its growth is 30.8% (inactive).

Q: With `CN1/C(=C\C(I)C(I)C2=[N+](C)c3ccccc3C2(C)C)C(C)(C)c2ccccc21` (stereo not given) as the compound, how does the growth read?
A: The growth was 24.9% (inactive).

Q: `N#C/C(=C/c1cc([N+](=O)[O-])ccc1Cl)C(N)=O` was tested. Which growth did it give?
A: The growth was 107% (inactive).

Q: How did the growth turn out when `CCCCCCCCCCCC(=O)NCCCN(C)C` was run?
A: The growth was 91.1% (inactive).

Q: `CCc1nn2c(-c3cc(OC)c(OC)c(OC)c3)c(-c3cc(OC)c(OC)c(OC)c3)nc2s1` was tested. Which growth did it give?
A: Its growth is 90% (inactive).

Q: How did the growth turn out when `CCN1CCN(c2nc(NNC(=O)c3cccc(OC)c3)nc(N3CCN(C(c4ccccc4)c4ccccc4)CC3)n2)CC1` was run?
A: Its growth is 101% (inactive).

Q: `CCCCOCCOCCOCc1cc2c(cc1Br)OCO2` was tested. Which growth did it give?
A: The growth was 95.5% (inactive).

Q: Which growth does the source give for `CCCCCCCCCCCCCC[n+]1ccccc1` here?
A: Its growth is 5.24% (active).

Q: Which growth does the source give for `Cc1cc(C)c2nc(C)c(C)[n+]([O-])c2c1` here?
A: The growth was 99.6% (inactive).

Q: Which growth does the source give for `Clc1cc(Cl)c(OCCCCCCN2CCNCC2)c(Cl)c1` here?
A: The growth was 71% (inactive).

Q: Which growth does the source give for `COc1ccc(NC(=O)c2sc3nc4c(cc3c2N)C(O)CCC4)cc1` (stereo not given) here?
A: Its growth is 104% (inactive).

Q: For `CCCCCC(=O)N1c2ccccc2NC2=C(C(=O)CC(c3ccc(OC)c(OC)c3)C2)C1c1ccc(C(F)(F)F)cc1` (stereo not given), which growth is on record?
A: Its growth is 103% (inactive).

Q: For `COc1cc(C2C(C#N)=C(c3c[nH]c4ccccc34)Nc3nc(N)[nH]c(=O)c32)cc(OC)c1OC` (stereo not given), which growth is on record?
A: The growth was 96.8% (inactive).

Q: `COc1ccc(-c2nc(-c3nc4ccc(C)cc4[nH]3)c3ccccn23)cc1` was tested. Which growth did it give?
A: Its growth is 88.5% (inactive).

Q: Which growth does the source give for `COCCOC(=O)NC(=O)Nc1ccc(/C(=N/O)c2ccc(Cl)cc2)cc1` here?
A: Its growth is 47.1% (inactive).

Q: With `CCN(CCCNC(=O)Cc1cc(=O)oc2cc(N(C)C)ccc12)CCNc1ccnc2cc(Cl)ccc12` as the compound, how does the growth read?
A: Its growth is 109% (inactive).

Q: For `CC(C)c1ncc(CO)n1Cc1c(Cl)cccc1Cl`, which growth is on record?
A: Its growth is 106% (inactive).

System: OVCAR-4 ovarian
Test: as above
Conditions: 10 µM

Q: `O=C1/C(=C/c2ccc(O)cc2)Oc2ccc(Cl)cc21` was tested. Which growth did it give?
A: The growth was 120% (inactive).

Q: For `COc1cc(C(=O)n2nc(N)c3c(C)cc(C)nc32)cc(OC)c1OC`, which growth is on record?
A: The growth was 92.8% (inactive).

Q: Which growth does the source give for `C#Cc1ccc(-n2c(/C=C/c3cc(OC)c(OC)c(OC)c3)nc3ncccc3c2=O)cc1` here?
A: Its growth is 63.4% (inactive).

Q: How did the growth turn out when `COC(=O)[C@]12CC[C@@H](C)[C@H](C)[C@@H]1C1=CC[C@@H]3[C@@]4(C)C[C@@H](O)[C@H](O)[C@@](C)(CO)[C@@H]4[C@H](O)C[C@@]3(C)[C@]1(C)CC2` was run?
A: The growth was -11% (active).

Q: For `Oc1ccccc1-c1nnc(Cn2c(Cc3cccc4ccccc34)nc3ccccc32)o1`, which growth is on record?
A: The growth was 99.2% (inactive).

Q: With `COc1ccc(-c2nc(SCC(=O)c3ccc(Br)cc3)[nH]c(=O)c2C#N)cc1` as the compound, how does the growth read?
A: The growth was 120% (inactive).

Q: `COc1ccc(C2C=C(c3ccc(Cl)c(Cl)c3)N=C3SC(C)=CN32)cc1` (stereo not given) was tested. Which growth did it give?
A: The growth was 91.3% (inactive).

Q: How did the growth turn out when `CCOc1nc(-c2ccccc2)cc2c(O)c(C(=O)NC(C)C)[nH]c(=O)c12` was run?
A: The growth was 118% (inactive).

Q: For `S=c1c2ncccc2c(-c2ccccn2)nn1Cc1ccccn1`, which growth is on record?
A: Its growth is 97.2% (inactive).

Q: For `Nc1cc(O)cc(O)c1`, which growth is on record?
A: The growth was 94.1% (inactive).

Q: Which growth does the source give for `COc1c(-c2c3sc(=O)[nH]c3nc3c2c(=O)[nH]n3C(C)C)cc2c(c1OC)OCO2` here?
A: Its growth is 107% (inactive).

Q: How did the growth turn out when `Cc1c(C(=O)N[C@H](CO)Cc2ccccc2)[nH]c2ccc(Cl)cc2c1=O` was run?
A: The growth was 108% (inactive).

Q: `COc1cc(Cn2c(-c3ccccc3)c(Cl)c3c2-c2oncc2CC3)cc(OC)c1` was tested. Which growth did it give?
A: Its growth is 76.8% (inactive).

Q: How did the growth turn out when `C/C=C\COc1cc(C)c(Cl)cc1Cl` was run?
A: Its growth is 94.7% (inactive).

Q: How did the growth turn out when `CCOC(=O)CNC(=O)Nc1ccc(Oc2ccc(NC(=O)NCC(=O)OCC)cc2)cc1` was run?
A: The growth was 106% (inactive).

Q: With `c1ccc(CNc2nc(Nc3ccc(-c4nc5ccccc5[nH]4)cc3)c3cn[nH]c3n2)cc1` as the compound, how does the growth read?
A: Its growth is 25.7% (inactive).

Q: With `c1ccc(COCC[P+](c2ccccc2)(c2ccccc2)c2ccccc2)cc1` as the compound, how does the growth read?
A: The growth was 6.56% (active).

Q: With `CCOC(=O)C1=C(Nc2ccc(OC)cc2)C(N)=NC1=N` as the compound, how does the growth read?
A: Its growth is 59.8% (inactive).

Q: With `NC(=O)C1CCCN(Cc2c[nH]c3ccccc23)C1` (stereo not given) as the compound, how does the growth read?
A: Its growth is 108% (inactive).

Q: How did the growth turn out when `CC(=O)n1nc(C(=O)OC(C)(C)C)c2cc(F)c(F)cc21` was run?
A: The growth was 98.5% (inactive).

Q: How did the growth turn out when `Cc1cc(Cl)ccc1Nc1nc(C(F)(F)F)ccc1C(=O)N/N=C/c1ccccc1Cl` was run?
A: Its growth is 29.2% (inactive).

Q: For `CN1/C(=C\C(I)C(I)C2=[N+](C)c3ccccc3C2(C)C)C(C)(C)c2ccccc21` (stereo not given), which growth is on record?
A: Its growth is 21.6% (inactive).

Q: With `N#C/C(=C/c1cc([N+](=O)[O-])ccc1Cl)C(N)=O` as the compound, how does the growth read?
A: Its growth is 94.2% (inactive).

Q: How did the growth turn out when `CCCCCCCCCCCC(=O)NCCCN(C)C` was run?
A: Its growth is 96.5% (inactive).

Q: For `CCc1nn2c(-c3cc(OC)c(OC)c(OC)c3)c(-c3cc(OC)c(OC)c(OC)c3)nc2s1`, which growth is on record?
A: The growth was 72.6% (inactive).

Q: For `CCN1CCN(c2nc(NNC(=O)c3cccc(OC)c3)nc(N3CCN(C(c4ccccc4)c4ccccc4)CC3)n2)CC1`, which growth is on record?
A: The growth was 62.4% (inactive).

Q: Which growth does the source give for `CCCCOCCOCCOCc1cc2c(cc1Br)OCO2` here?
A: The growth was 105% (inactive).

Q: How did the growth turn out when `CCCCCCCCCCCCCC[n+]1ccccc1` was run?
A: The growth was -6.58% (active).

Q: For `Cc1cc(C)c2nc(C)c(C)[n+]([O-])c2c1`, which growth is on record?
A: The growth was 107% (inactive).

Q: How did the growth turn out when `Clc1cc(Cl)c(OCCCCCCN2CCNCC2)c(Cl)c1` was run?
A: The growth was 86.9% (inactive).

Q: `COc1ccc(NC(=O)c2sc3nc4c(cc3c2N)C(O)CCC4)cc1` (stereo not given) was tested. Which growth did it give?
A: The growth was 95.6% (inactive).

Q: How did the growth turn out when `Cc1cc(C(C)(C)CC(C)(C)C)ccc1OCCOCC[N+](C)(C)Cc1ccccc1` was run?
A: The growth was 2.92% (active).

Q: `CCCCCC(=O)N1c2ccccc2NC2=C(C(=O)CC(c3ccc(OC)c(OC)c3)C2)C1c1ccc(C(F)(F)F)cc1` (stereo not given) was tested. Which growth did it give?
A: The growth was 41.8% (inactive).

Q: `COc1cc(C2C(C#N)=C(c3c[nH]c4ccccc34)Nc3nc(N)[nH]c(=O)c32)cc(OC)c1OC` (stereo not given) was tested. Which growth did it give?
A: The growth was 75.2% (inactive).

Q: How did the growth turn out when `COc1ccc(-c2nc(-c3nc4ccc(C)cc4[nH]3)c3ccccn23)cc1` was run?
A: Its growth is 44.1% (inactive).

Q: With `COCCOC(=O)NC(=O)Nc1ccc(/C(=N/O)c2ccc(Cl)cc2)cc1` as the compound, how does the growth read?
A: The growth was 43.7% (inactive).

Q: `CCN(CCCNC(=O)Cc1cc(=O)oc2cc(N(C)C)ccc12)CCNc1ccnc2cc(Cl)ccc12` was tested. Which growth did it give?
A: Its growth is 81.7% (inactive).

Q: `CC(C)c1ncc(CO)n1Cc1c(Cl)cccc1Cl` was tested. Which growth did it give?
A: Its growth is 116% (inactive).

From PubChem BioAssay (NCI)
